Where “and” joins values, the source holds several entries; their conditions need not be identical. Equal values may be shown once. Results filed as inconclusive are left out. Entries that show only a call come without a potency. Calls of active or inactive are those of the source. Calls follow the shape of the dose curve; as a rule, active = well fitted curve in the direction sought with a large enough effect; inconclusive = small, poorly fitted or top-dose-only effect, or another doubt; inactive = no such curve, though single readings can be large; an effect the other way counts as inactive or inconclusive.
Tests used:
[1] = qHTS of pediatric cancer cell lines to identify multiple opportunities for drug repurposing: Primary screen for TC32 cells (AID 1347089); also: nearly all actives have a fitted effect of over 60% in size
How it was run: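 TC32 cells, 500-1,000/well in growth medium, compound-treated 48 h at 37 °C; viability from CellTiter-Glo luminescence. Primary screen: MIPE 11-point (0.78 nM–46 µM final), NPC 8-point (0.59 nM–46 µM final); confirmatory at 11-point dilutions.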

[2] = qHTS of pediatric cancer cell lines to identify multiple opportunities for drug repurposing: Primary screen for DAOY cells (AID 1347090); also: nearly all actives have a fitted effect of over 55% in size; also: potency is read from the fitted curve at half-maximal effect
How it was run: (§1)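 Viability measured as metabolically active cells via CellTiter-Glo luminescence following 48 hours of compound exposure, 11-point dilutions in confirmatory testing. 500-1,000 cells/well plated 5 hours before dosing; controls were DMSO and 2.3 µM bortezomib.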

[3] = qHTS of pediatric cancer cell lines to identify multiple opportunities for drug repurposing: Primary screen for SJ-GBM2 cells (AID 1347091); also: potency is read from the fitted curve at half-maximal effect
How it was run: as §1

[4] = qHTS of pediatric cancer cell lines to identify multiple opportunities for drug repurposing: Primary screen for A673 cells (AID 1347092); also: nearly all actives have a fitted effect of over 45% in size; also: potency is read from the fitted curve at half-maximal effect
How it was run: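 A673 cells (500-1,000 cells/well) were treated 48 hours at 37 degrees C with compounds at 11-point (0.78 nM to 46 µM) or 8-point (0.59 nM to 46 µM) dilutions. Viability read by CellTiter-Glo luminescence; concentration-response curves fitted.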

[5] = qHTS of pediatric cancer cell lines to identify multiple opportunities for drug repurposing: Primary screen for SK-N-MC cells (AID 1347093); also: potency is read from the fitted curve at half-maximal effect
How it was run: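 Metabolically active cells were quantified by ATP-dependent luminescence (CellTiter-Glo, 15 min at room temperature) following 48 h treatment. Cells had been plated at 500-1,000 per well and settled for 5 h beforehand.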

[6] = qHTS of pediatric cancer cell lines to identify multiple opportunities for drug repurposing: Primary screen for BT-37 cells (AID 1347094); also: potency is read from the fitted curve at half-maximal effect
How it was run: (§2)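 ATP-based luminescence (CellTiter-Glo) quantifies viability after a 48-hour exposure. Compounds are dosed across 8 or 11 final concentrations; DMSO and 2.3 µM bortezomib serve as controls.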

[7] = qHTS of pediatric cancer cell lines to identify multiple opportunities for drug repurposing: Primary screen for NB-EBc1 cells (AID 1347095); also: potency is read from the fitted curve at half-maximal effect
How it was run: as §2

[8] = qHTS of pediatric cancer cell lines to identify multiple opportunities for drug repurposing: Primary screen for U-2 OS cells (AID 1347096); also: nearly all actives have a fitted effect of over 50% in size
How it was run: (§3)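 Viability after 48 h compound treatment at 37C, 500-1,000 cells/well, read as ATP luminescence with CellTiter-Glo. Primary screens used 11-point (MIPE, 0.78 nM-46 µM) or 8-point (NPC, 0.59 nM-46 µM) final concentrations; follow-up screens used 11-point dilutions.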

[9] = qHTS of pediatric cancer cell lines to identify multiple opportunities for drug repurposing: Primary screen for Saos-2 cells (AID 1347097); also: nearly all actives have a fitted effect of over 40% in size; also: potency is read from the fitted curve at half-maximal effect
How it was run: as §2

[10] = qHTS of pediatric cancer cell lines to identify multiple opportunities for drug repurposing: Primary screen for SK-N-SH cells (AID 1347098); also: nearly all actives have a fitted effect of over 65% in size; also: potency is read from the fitted curve at half-maximal effect
How it was run: (§4)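 Cells (500-1,000/well) rested 5 h, then received compounds for 48 h; metabolically active cells were measured by CellTiter-Glo luminescence. Final concentrations spanned up to 46 µM (MIPE, 11-point) or 0.59 nM-46 µM (NPC, 8-point) in primary screens, 11-point in follow-ups.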

[11] = qHTS of pediatric cancer cell lines to identify multiple opportunities for drug repurposing: Primary screen for NB1643 cells (AID 1347099); also: nearly all actives have a fitted effect of over 50% in size; also: potency is read from the fitted curve at half-maximal effect
How it was run: as §2

[12] = qHTS of pediatric cancer cell lines to identify multiple opportunities for drug repurposing: Primary screen for LAN-5 cells (AID 1347100); also: potency is read from the fitted curve at half-maximal effect
How it was run: as §3

[13] = qHTS of pediatric cancer cell lines to identify multiple opportunities for drug repurposing: Primary screen for BT-12 cells (AID 1347101); also: nearly all actives have a fitted effect of over 25% in size; also: potency is read from the fitted curve at half-maximal effect
How it was run: as §4

[14] = qHTS of pediatric cancer cell lines to identify multiple opportunities for drug repurposing: Primary screen for Rh18 cells (AID 1347102); also: nearly all actives have a fitted effect of over 65% in size; also: potency is read from the fitted curve at half-maximal effect
How it was run: as §3

[15] = qHTS of pediatric cancer cell lines to identify multiple opportunities for drug repurposing: Primary screen for OHS-50 cells (AID 1347103); also: nearly all actives have a fitted effect of over 40% in size
How it was run: as §4

[16] = qHTS of pediatric cancer cell lines to identify multiple opportunities for drug repurposing: Primary screen for RD cells (AID 1347104); also: nearly all actives have a fitted effect of over 55% in size; also: potency is read from the fitted curve at half-maximal effect
How it was run: as §2

[17] = qHTS of pediatric cancer cell lines to identify multiple opportunities for drug repurposing: Primary screen for MG 63 (6-TG R) cells (AID 1347105); also: nearly all actives have a fitted effect of over 50% in size; also: potency is read from the fitted curve at half-maximal effect
How it was run: as §2

[18] = qHTS of pediatric cancer cell lines to identify multiple opportunities for drug repurposing: Primary screen for control Hh wild type fibroblast cells (AID 1347106); also: nearly all actives have a fitted effect of over 55% in size; also: potency is read from the fitted curve at half-maximal effect
How it was run: as §3

[19] = qHTS of pediatric cancer cell lines to identify multiple opportunities for drug repurposing: Primary screen for Rh30 cells (AID 1347107); also: series mostly up to about 46 µM; nearly all actives have a fitted effect of over 75% in size
How it was run: as §3

[20] = qHTS of pediatric cancer cell lines to identify multiple opportunities for drug repurposing: Primary screen for Rh41 cells (AID 1347108); also: nearly all actives have a fitted effect of over 70% in size; also: potency is read from the fitted curve at half-maximal effect
How it was run: as §2

SMILES | Potency [1] | Potency [2] | Potency [3] | Potency [4] | Potency [5] | Potency [6] | Potency [7] | Potency [8] | Potency [9] | Potency [10] | Potency [11] | Potency [12] | Potency [13] | Potency [14] | Potency [15] | Potency [16] | Potency [17] | Potency [18] | Potency [19] | Potency [20]
Cc1ccc(-c2nc3ccc(C)cn3c2CC(=O)N(C)C)cc1 | inactive | inactive | inactive | inactive | inactive | inactive | inactive | inactive | inactive | inactive | inactive | inactive | inactive | inactive | inactive | inactive | inactive | inactive | inactive | inactive
CCCC(C)(COC(N)=O)COC(=O)NC(C)C (stereo not given) | inactive | inactive | inactive | inactive | inactive | inactive | inactive | inactive | inactive | inactive | inactive | inactive | inactive | inactive | – | inactive | inactive | inactive | inactive | inactive
NCCc1cc(O)c(O)cc1O | inactive | inactive | inactive | inactive | inactive | inactive | inactive | inactive | inactive | inactive | inactive | inactive | inactive | inactive | – | inactive | inactive | inactive | inactive | inactive
CCN(CC)C(=O)N[C@@H]1C=C2c3cccc4[nH]cc(c34)C[C@@H]2N(C)C1 | inactive | inactive | inactive | inactive | inactive | inactive | inactive | inactive | inactive | inactive | inactive | inactive | inactive | inactive | inactive | inactive | inactive | inactive | inactive | inactive
CC[N+](CC)(CC)CC | inactive | inactive | inactive | inactive | inactive | inactive | inactive | inactive | inactive | inactive | inactive | inactive | inactive | inactive | – | inactive | inactive | inactive | inactive | inactive
C=C1CC[C@@]2(O)[C@H]3Cc4ccc(O)c5c4[C@@]2(CCN3CC2CC2)[C@H]1O5 | inactive | inactive | inactive | inactive | inactive | inactive | inactive | inactive | inactive | inactive | inactive | inactive | inactive | inactive | inactive | inactive | inactive | inactive | inactive | inactive
CNCC(O)c1ccc(O)cc1 (stereo not given) | inactive | inactive | inactive | inactive | inactive | inactive | inactive | inactive | inactive | inactive | inactive | inactive | inactive | inactive | inactive | inactive | inactive | inactive | inactive | inactive
Clc1cccc(N2CCNCC2)c1 | inactive | inactive | inactive | inactive | inactive | inactive | inactive | inactive | inactive | inactive | inactive | inactive | inactive | inactive | – | inactive | inactive | inactive | inactive | inactive
FC(F)(F)c1cccc(C2=CCN(CCc3ccc4ccccc4c3)CC2)c1 | inactive | inactive | inactive | inactive | inactive | inactive | inactive | inactive | inactive | inactive | inactive | inactive | inactive | inactive | – | inactive | inactive | inactive | inactive | inactive
CC[C@@H](CO)NC(=O)[C@@H]1C=C2c3cccc4[nH]cc(c34)C[C@H]2N(C)C1 | inactive | inactive | inactive | inactive | inactive | inactive | inactive | inactive | inactive | inactive | inactive | inactive | inactive | inactive | – | inactive | inactive | inactive | inactive | inactive
CC(=O)Nc1cc([As](=O)(O)O)ccc1O | inactive | inactive | inactive | inactive | inactive | inactive | inactive | inactive | inactive | inactive | inactive | inactive | inactive | inactive | – | inactive | inactive | inactive | inactive | inactive
CN(C)[C@@H]1C(=O)C(C(N)=O)=C(O)[C@@]2(O)C(=O)C3=C(O)c4c(O)cccc4[C@@](C)(O)[C@H]3C[C@@H]12 | inactive | inactive | inactive | inactive | inactive | – | inactive | inactive | inactive | inactive | – | inactive | – | inactive | – | inactive | inactive | inactive | inactive | inactive
O=C(O)c1ccc2[nH]cc(CCCCN3CC=C(c4ccccc4)CC3)c2c1 | inactive | inactive | inactive | inactive | inactive | inactive | – | inactive | – | inactive | inactive | inactive | inactive | inactive | – | inactive | inactive | inactive | inactive | inactive
CNC(=O)c1ccc(N2C(=S)N(c3ccc(C#N)c(C(F)(F)F)c3)C(=O)C23CCC3)cc1F | inactive | 3.72 µM (active) | inactive | 18.7 µM (active) | 5.9 µM (active) | inactive | – | – | inactive | 19.2 µM (active) | – | – | inactive | inactive | – | – | 11.8 µM (active) | 13.2 µM (active) | – | 11.8 µM (active)
Oc1ccccc1-c1ccccc1 | inactive | inactive | inactive | inactive | inactive | inactive | inactive | inactive | – | inactive | inactive | inactive | inactive | inactive | – | inactive | inactive | inactive | inactive | inactive
COC[C@H]1OC(=O)c2coc3c2[C@@]1(C)C1=C(C3=O)C2CCC(=O)[C@@]2(C)C[C@H]1OC(C)=O (stereo not given in full) | inactive | 18.7 µM (active) | 0.264 µM (active) | 4.69 µM (active) | 1.05 µM (active) | – | 0.833 µM (active) | – | 4.69 µM (active) | – | 11.8 µM (active) | 11.8 µM (active) | – | 20.9 µM (active) | – | 18.7 µM (active) | 9.35 µM (active) | – | – | 18.7 µM (active)
Oc1cc(Cl)ccc1Oc1ccc(Cl)cc1Cl | inactive | 49.5 µM (active) | 4.42 µM (active) | 39.4 µM (active) | 27.9 µM (active) | 40.9 µM (active) | 4.95 µM (active) | inactive | 24.8 µM (active) and 26.6 µM (active) | 11.4 µM (active) and 27.3 µM (active) | 35.1 µM (active) | – | 20.5 µM (active) | – | – | 39.4 µM (active) and 23.7 µM (active) | 24.8 µM (active) | inactive | inactive | –
OCCOc1ccccc1 | inactive | inactive | inactive | inactive | inactive | inactive | inactive | inactive | inactive | inactive | inactive | inactive | inactive | inactive | – | inactive | inactive | inactive | inactive | inactive
CN1CCN(C(=O)O[C@H]2c3nccnc3C(=O)N2c2ccc(Cl)cn2)CC1 | inactive | inactive | inactive | inactive | inactive | inactive | inactive | inactive | inactive | inactive | inactive | inactive | inactive | inactive | – | inactive | inactive | inactive | inactive | inactive
Clc1ccc(CCC(Cn2ccnc2)Sc2c(Cl)cccc2Cl)cc1 (stereo not given) | inactive | inactive | inactive | 23.5 µM (active) | 23.5 µM (active) | – | 21.1 µM (active) | – | – | – | – | 20.9 µM (active) | – | inactive | – | 37.2 µM (active) | inactive | inactive | inactive | inactive
CCC1(C2=NCCN2)Cc2ccccc2O1 (stereo not given) | inactive | inactive | inactive | inactive | inactive | inactive | inactive | inactive | inactive | – | inactive | inactive | inactive | inactive | inactive | inactive | inactive | inactive | inactive | inactive
CCCC1CCCCN1 (stereo not given) | inactive | inactive | inactive | inactive | inactive | inactive | inactive | inactive | inactive | inactive | inactive | inactive | inactive | inactive | – | inactive | inactive | inactive | inactive | inactive
CCCN1CCC[C@@H]2Cc3nc(N)ncc3C[C@H]21 | inactive | inactive | inactive | inactive | inactive | inactive | inactive | inactive | – | inactive | inactive | inactive | inactive | inactive | – | inactive | inactive | inactive | inactive | inactive
Cc1ccc(S(=O)(=O)N[C@@H](CCCCN)C(=O)CCl)cc1 | inactive | inactive | inactive | inactive | 21.1 µM (active) | inactive | inactive | inactive | – | inactive | inactive | inactive | – | inactive | inactive | inactive | inactive | inactive | inactive | inactive
O=C1NCN(c2ccccc2)C12CCN(CC1COc3ccccc3O1)CC2 (stereo not given) | inactive | inactive | inactive | inactive | inactive | inactive | inactive | inactive | – | inactive | inactive | inactive | inactive | inactive | inactive | inactive | inactive | inactive | inactive | inactive

From PubChem BioAssay (NCATS)
